Data on eight sequences can be found in publication PMC8384837, “Expanding the binding specificity for RNA recognition by a PUF domain”.

Common to all, as to experiment: yeast three-hybrid, YBZ-1, SC-Leu-His + 0.5 mM 3-AT, 4 days
Settings in all cases: tags: N-Gal4 AD-HA kept; label: inside an RPR1-promoter hybrid RNA with tandem MS2 sites; ssRNA

In assay [1] the target is PUM1 PUF domain R2-AVA (Homo sapiens, UniProt Q14671 828-1176, N899A;Y900V;Q903A). The essentials:
(§1)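 A centromeric plasmid in strain YBZ-1 co-expressed Pumilio-1 PUF domain libraries, randomized at the three base-contacting residues of each repeat, with matching RNA elements; the strain carries a LexA–MS2 coat fusion and a HIS3 reporter. After four days on SC-Leu (input) or SC-Leu-His + 0.5 mM 3-AT (selection), the repeat regions were PCR-amplified and Illumina-sequenced. The interaction score is the log change in variant frequency from input to selection, using log2 and a pseudocount of 1 where absent.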

For assay [2], the target named is PUM1 PUF domain R4-CPL (Homo sapiens, UniProt Q14671 828-1176, N971C;H972P;Q975L). An outline of the steps:
as §1

Assay [3] has as its target PUM1 PUF domain R3-YRS (Homo sapiens, UniProt Q14671 828-1176, C935Y;Q939S). The essentials: as §1
The target in assay [4] is PUM1 PUF domain R3-CNT (Homo sapiens, UniProt Q14671 828-1176, R936N;Q939T). The essentials:
as §1

For assay [5], the target named is PUM1 PUF domain R4-FGQ (Homo sapiens, UniProt Q14671 828-1176, N971F;H972G). An outline of the steps:
as §1

Assay [6] has as its target PUM1 PUF domain R5-KSN (Homo sapiens, UniProt Q14671 828-1176, C1007K;R1008S;Q1011N). The essentials: as §1
The target in assay [7] is PUM1 PUF domain R1-YKR (Homo sapiens, UniProt Q14671 828-1176, S863Y;R864K;Q867R). The essentials: as §1
Chain of PUM1 PUF domain R1-YKR (Q14671 828-1176 S863Y/R864K/Q867R): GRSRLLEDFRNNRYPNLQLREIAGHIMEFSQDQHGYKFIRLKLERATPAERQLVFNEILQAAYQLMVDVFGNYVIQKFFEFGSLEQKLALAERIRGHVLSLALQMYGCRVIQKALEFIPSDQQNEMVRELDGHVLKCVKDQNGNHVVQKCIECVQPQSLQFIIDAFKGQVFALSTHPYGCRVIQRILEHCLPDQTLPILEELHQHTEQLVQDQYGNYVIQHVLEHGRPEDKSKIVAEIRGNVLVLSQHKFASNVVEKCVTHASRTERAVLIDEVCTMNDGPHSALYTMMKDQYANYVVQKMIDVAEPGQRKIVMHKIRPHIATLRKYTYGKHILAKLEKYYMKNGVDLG
Assay [8] addresses PUM1 PUF domain R1-RRR (Homo sapiens, UniProt Q14671 828-1176, S863R;Q867R). An outline of the steps: as §1
In assay [9] the target is PUM1 PUF domain R8-RHN (Homo sapiens, UniProt Q14671 828-1176, N1122R;Y1123H;Q1126N). The essentials:
as §1

Assay [10] concerns the target PUM1 PUF domain R3-YWR (Homo sapiens, UniProt Q14671 828-1176, C935Y;R936W;Q939R). The essentials: as §1

Chain of PUM1 PUF domain R3-YRS (Q14671 828-1176 C935Y/Q939S): as the sequence (Q14671 828-1176 S863Y/R864K/Q867R) above, with Y36S, K37R, R40Q, C108Y, Q112S counted along it
Chain of PUM1 PUF domain R1-RRR (Q14671 828-1176 S863R/Q867R): as the sequence (Q14671 828-1176 S863Y/R864K/Q867R) above, with Y36R, K37R counted along it
Chain of PUM1 PUF domain R4-CPL (Q14671 828-1176 N971C/H972P/Q975L): as the sequence (Q14671 828-1176 S863Y/R864K/Q867R) above, with Y36S, K37R, R40Q, N144C, H145P, Q148L counted along it
Chain of PUM1 PUF domain R2-AVA (Q14671 828-1176 N899A/Y900V/Q903A): as the sequence (Q14671 828-1176 S863Y/R864K/Q867R) above, with Y36S, K37R, R40Q, N72A, Y73V, Q76A counted along it
Chain of PUM1 PUF domain R4-FGQ (Q14671 828-1176 N971F/H972G): as the sequence (Q14671 828-1176 S863Y/R864K/Q867R) above, with Y36S, K37R, R40Q, N144F, H145G counted along it
Chain of PUM1 PUF domain R3-CNT (Q14671 828-1176 R936N/Q939T): as the sequence (Q14671 828-1176 S863Y/R864K/Q867R) above, with Y36S, K37R, R40Q, R109N, Q112T counted along it
Chain of PUM1 PUF domain R8-RHN (Q14671 828-1176 N1122R/Y1123H/Q1126N): as the sequence (Q14671 828-1176 S863Y/R864K/Q867R) above, with Y36S, K37R, R40Q, N295R, Y296H, Q299N counted along it
Chain of PUM1 PUF domain R3-YWR (Q14671 828-1176 C935Y/R936W/Q939R): as the sequence (Q14671 828-1176 S863Y/R864K/Q867R) above, with Y36S, K37R, R40Q, C108Y, R109W, Q112R counted along it
Chain of PUM1 PUF domain R5-KSN (Q14671 828-1176 C1007K/R1008S/Q1011N): as the sequence (Q14671 828-1176 S863Y/R864K/Q867R) above, with Y36S, K37R, R40Q, C180K, R181S, Q184N counted along it

With “GGCUAGAACUAGUGGAUCCCCCGGCGCCCGGCGGCUCGAGCCCGGGUAAGUGUAAAGAGUCUGCAUGCCGCCGGGCGCCAUGCCUGCAGGUCGACUCUAGAAAACAUG”, the binding signal in assay [1] was 2.41 log2 enrichment (interaction score). In the case of “GGCUAGAACUAGUGGAUCCCCCGGCGCCCGGCGGCUCGAGCCCGGGUAAGUGUAAAUAGUCUGCAUGCCGCCGGGCGCCAUGCCUGCAGGUCGACUCUAGAAAACAUG”, the binding signal in assay [2] was 3.68 log2 enrichment (interaction score); in assay [3], 1.29 log2 enrichment (interaction score); in assay [4], 2.18 log2 enrichment (interaction score).

Consider “GGCUAGAACUAGUGGAUCCCCCGGCGCCCGGCGGCUCGAGCCCGGGUAAGUGUAUAUAGUCUGCAUGCCGCCGGGCGCCAUGCCUGCAGGUCGACUCUAGAAAACAUG”, for which the binding signal in [2] was 1.78 log2 enrichment (interaction score); in [5] it was 3.63 log2 enrichment (interaction score). With “GGCUAGAACUAGUGGAUCCCCCGGCGCCCGGCGGCUCGAGCCCGGGUAAGUGUCAAUAGUCUGCAUGCCGCCGGGCGCCAUGCCUGCAGGUCGACUCUAGAAAACAUG”, in assay [6], the binding signal was 3.85 log2 enrichment (interaction score). Regarding “GGCUAGAACUAGUGGAUCCCCCGGCGCCCGGCGGCUCGAGCCCGGGUAAGUGUAAAUCGUCUGCAUGCCGCCGGGCGCCAUGCCUGCAGGUCGACUCUAGAAAACAUG”, the results for the binding signal in [7] and in [8] were 8.91 log2 enrichment (interaction score) and 2.46 log2 enrichment (interaction score), respectively. Consider “GGCUAGAACUAGUGGAUCCCCCGGCGCCCGGCGGCUCGAGCCCGGGUAAGCGUAAAUAGUCUGCAUGCCGCCGGGCGCCAUGCCUGCAGGUCGACUCUAGAAAACAUG”, for which, in [9], the binding signal was 5.56 log2 enrichment (interaction score).

Consider “GGCUAGAACUAGUGGAUCCCCCGGCGCCCGGCGGCUCGAGCCCGGGUAAGUGUAAGUAGUCUGCAUGCCGCCGGGCGCCAUGCCUGCAGGUCGACUCUAGAAAACAUG”, for which the binding signal in assay [10] was 5.62 log2 enrichment (interaction score); in assay [3], 4.29 log2 enrichment (interaction score).

Take “GGCUAGAACUAGUGGAUCCCCCGGCGCCCGGCGGCUCGAGCCCGGGUAAGUGUAAAUUGUCUGCAUGCCGCCGGGCGCCAUGCCUGCAGGUCGACUCUAGAAAACAUG”: the binding signal in [8] is 2.49 log2 enrichment (interaction score).
